ELG1 repair inh: blocks ELG1-dependent DNA repair in HEK293T cells; HEK293T ELG1-luciferase reporter, luminescence, 16 h; DNA damage induced by 5-fluorouridine; Potency, µM (highest dose often 46.1 µM), hits mostly inhibitors; 330,000 compounds, 2.3% hits; AID 504467; note: nearly all actives have a fitted effect of over 55% in size
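HEK293T cells expressing luciferase-tagged ELG1 (2,000/well) received 5-Fluorouridine plus compound or DMSO for 16 hr at 37 °C. Luciferase was read by ONE-Glo luminescence after 30 min at room temperature.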
TDP1 cell CPT: growth inhibition of DT40 Tdp1-/-;hTDP1 cells with camptothecin (screen for TDP1 inhibitors); chicken DT40 Tdp1-/-;hTDP1 cells + 20 nM CPT, ATP luminescence, 48 h; Potency, µM (top dose mostly 46.2 µM), actives largely listed as inhibitors; 420,000 compounds, 12% hits; AID 686979; note: nearly all actives have a fitted effect of over 55% in size
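Chicken DT40 Tdp1-/- cells stably complemented with human TDP1 were seeded at 400 cells/well in medium containing 20 nM camptothecin, exposed to pin-transferred compounds, and grown at 37 °C for at least 48 hr. Viability was read as ATP luminescence.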
TDP1 block: TDP1 (human) enzyme inhibition; 350,000 compounds, 0.28% hits; Q9NUW8; recombinant TDP1, AlphaScreen DNA substrate cleavage; Potency, µM (highest dose often 130 µM), most hits filed as inhibitors; note: nearly all actives have a fitted effect of over 40% in size
Target sequence (Q9NUW8 whole entry, looked up): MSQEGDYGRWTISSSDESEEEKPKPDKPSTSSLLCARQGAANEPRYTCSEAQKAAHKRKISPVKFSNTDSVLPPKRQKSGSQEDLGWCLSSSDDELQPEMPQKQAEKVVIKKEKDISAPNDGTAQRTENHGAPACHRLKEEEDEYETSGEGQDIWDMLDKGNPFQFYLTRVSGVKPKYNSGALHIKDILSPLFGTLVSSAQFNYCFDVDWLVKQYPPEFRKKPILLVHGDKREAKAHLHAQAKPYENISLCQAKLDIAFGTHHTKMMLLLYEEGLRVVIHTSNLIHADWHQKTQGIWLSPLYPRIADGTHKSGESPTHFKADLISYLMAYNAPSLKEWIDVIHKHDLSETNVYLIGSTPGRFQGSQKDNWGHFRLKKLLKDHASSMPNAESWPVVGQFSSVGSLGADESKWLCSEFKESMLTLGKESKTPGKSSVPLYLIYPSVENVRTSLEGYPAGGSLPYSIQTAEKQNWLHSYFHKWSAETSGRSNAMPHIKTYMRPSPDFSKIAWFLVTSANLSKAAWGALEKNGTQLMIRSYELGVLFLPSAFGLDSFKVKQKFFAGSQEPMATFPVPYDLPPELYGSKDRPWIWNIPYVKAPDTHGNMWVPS
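Tdp1 1 nM final; 15 min RT w/ cpd; substrate 15 nM, 5 min; beads 10 ug/ml, 10 min; AlphaScreen read. Neg ctrl: no enzyme.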
IL1B secr inh: inhibitors of inflammasome signaling (IL-1 beta secretion); THP-1 LPS/ATP IL-1B secretion, AlphaLISA, 16 h; stronger effect = lower value; activity change, % at 57.5 µM; 360,000 compounds, 4.7% hits; in the data active = activity change below about -50%; inconclusive = mostly about -30% to -49%
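Secreted IL-1B measured by AlphaLISA bead assay after 16 h compound exposure of THP-1 cells; compounds (final up to 57.5 uM) added 1 h before LPS (250 ng/mL) and ATP (1.25 mM) stimulation; lower signal means less secretion.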
TDP1 cell noCPT: qHTS for Inhibitors of human tyrosyl-DNA phosphodiesterase 1 (TDP1): qHTS in cells in absence of CPT | Potency, µM (titrated, usually from 46.2 µM), actives largely listed as inhibitors | 420,000 compounds, 15% hits | AID 686978, 2013 | DT40 Tdp1-/- hTDP1 cells, no CPT, ATP luminescence, 48 h; note: nearly all actives have a fitted effect of over 55% in size
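Readout: luminescence from CellTiter-Glo after 30 min in the dark at RT. Cells: DT40 Tdp1-/- with stable hTDP1, 400/well. Exposure: compounds alone, ≥48 hr, 37 °C.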
Giardia kill: kills Giardia lamblia; Giardia lamblia trophozoite viability; activity change, % at 7.66 µM, hits read low; 340,000 compounds, 0.15% hits; AID 540267; in the data active = activity change below about -80%; inconclusive = between about -30% and that limit;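 note: parasites exposed to compound for two days anaerobically before the ATP read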
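Anaerobic 48 hrs incubation at 37 deg C of 100 trophozoites/well with test compounds; ATPLite 1-Step luminescence, 15-30 min RT, reports cellular ATP as viability.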
Of the large screens only hits and unclear results are named; the others gave an inactive call; ! = not active in a repeat. Only some compounds are listed: those with a hit (about 19% of all), similar ones and a draw of the others. Unless noted, calls come from the whole dose curve; as a rule, active = well fitted curve in the direction sought with a large enough effect; inconclusive = small, poorly fitted or top-dose-only effect, or another doubt; inactive = no such curve, though single readings can be large; an effect the other way counts as inactive or inconclusive.

Cc1onc(-c2c(F)cccc2Cl)c1C(=O)OCC(=O)NCc1ccccc1	ELG1 repair inh inconclusive, TDP1 cell CPT inconclusive, TDP1 cell noCPT inconclusive
CCc1cccc(CC)c1NC(=O)Cn1nnc2sc(-c3ccccc3)cc2c1=O	none (no result: ELG1 repair inh, IL1B secr inh, Giardia kill)
Cc1cccc(-c2c3c(=O)n(C)c(=O)n(C)c3cn2C(C)C)c1	TDP1 cell CPT 16µM, TDP1 cell noCPT 21µM
CCOC(=O)c1c(S(=O)(=O)N2CCc3ccccc32)c(C)n(C)c1C	TDP1 cell CPT 23.1µM, TDP1 cell noCPT inconclusive
COc1ccccc1CNC(=O)CCCCn1c(=O)c2ccccc2n(Cc2ccccc2C)c1=O	TDP1 cell CPT 5.8µM, TDP1 cell noCPT 2.9µM (no result: ELG1 repair inh, IL1B secr inh, Giardia kill)
O=C(CCN1C(=O)c2ccccc2S1(=O)=O)Nc1cccc(F)c1	none
COc1cn(-c2ccccc2)nc1C(=O)Nc1ccccc1	ELG1 repair inh inconclusive, IL1B secr inh -55
CCn1c(COc2ccc(OC)cc2)nnc1SCc1nc2ccccc2c(=O)[nH]1	none (no result: TDP1 cell CPT, IL1B secr inh, TDP1 cell noCPT, Giardia kill)
O=[N+]([O-])c1cc(S(=O)(=O)N2CCCC2)ccc1OCCOc1ccccc1	TDP1 cell CPT inconclusive, IL1B secr inh inconclusive, TDP1 cell noCPT inconclusive
O=C(NCCNC(=O)c1ccccn1)c1ccc(-c2ccccc2)cc1	TDP1 cell noCPT 21µM (no result: TDP1 block)
Cc1c(C(=O)Nc2nccs2)sc2nc(-c3cccs3)cc(C(F)(F)F)c12	ELG1 repair inh inconclusive, TDP1 cell CPT 18.4µM, TDP1 cell noCPT 23.1µM
NC(=O)c1cc(S(=O)(=O)N2CCCC2)ccc1OCCOc1ccccc1	IL1B secr inh -51
O=C(CC1SC(=Nc2ccc(OC(F)F)cc2)N(CCN2CCOCC2)C1=O)Nc1ccccc1 (centres undefined)	TDP1 cell CPT 16µM, TDP1 cell noCPT inconclusive (no result: TDP1 block)
Cc1cc(C)n(-c2nc(NCCO)c3c4c(sc3n2)CCCC4)n1	ELG1 repair inh inconclusive, TDP1 cell CPT inconclusive, TDP1 cell noCPT inconclusive
Cc1ccc(-c2nn(-c3ccccc3)cc2C(=O)NCCCN2CCOCC2)cc1	TDP1 cell noCPT inconclusive
O=C(N/N=C\c1ccccn1)c1ccccc1O	ELG1 repair inh inconclusive, TDP1 cell CPT 14.6µM, IL1B secr inh -122.8, TDP1 cell noCPT inconclusive
COc1ccc(-c2noc(CCCC(=O)NC3CCCCC3)n2)cc1OC	none (no result: TDP1 block)
Cc1ccc(N2C(=O)CC(Sc3ncn[nH]3)C2=O)cc1C (centres undefined)	TDP1 cell CPT 4.6µM, TDP1 cell noCPT 5.2µM
Nc1ccn(C2OC(COP(=O)(O)O)C(O)C2O)c(=O)n1 (centres undefined)	TDP1 cell CPT 0.65µM, TDP1 cell noCPT 1.2µM (no result: ELG1 repair inh, TDP1 block)
CCOc1ccc(-n2nnc3c(=O)n(CC(=O)NCc4ccco4)cnc32)cc1	none
CC1CCCCN1S(=O)(=O)c1cnc(Cl)c(Br)c1 (centres undefined)	ELG1 repair inh inconclusive, TDP1 cell CPT inconclusive, IL1B secr inh -94, TDP1 cell noCPT inconclusive
CCC(=O)N1CCc2cc(S(=O)(=O)NCCC(=O)NC(C)c3ccccc3)ccc21 (centres undefined)	TDP1 cell CPT inconclusive (no result: ELG1 repair inh, IL1B secr inh, Giardia kill)
COc1cccc(OCc2cc(C(=O)NCC3CCCCC3)no2)c1	ELG1 repair inh inconclusive
Cc1ccccc1NC(=S)NC(=O)COc1ccccc1C	none
CCOC(=O)c1cc(OCC(=O)NC(C)C(C)C)cc(C(=O)OCC)c1 (centres undefined)	none
Cc1ccc2[nH]c(=O)c(CN(Cc3cccnc3)C(=O)c3ccncc3)cc2c1	TDP1 cell CPT inconclusive, TDP1 cell noCPT 20.6µM
CCN1CCN(c2cc(N3CCN(C(=O)c4ccco4)CC3)c3c4c(onc24)-c2ccccc2C3=O)CC1	TDP1 cell CPT 7.3µM, IL1B secr inh -52, TDP1 cell noCPT 9.2µM
Cn1c(=O)[nH]c(=O)c2c1nc(N1CCOCC1)n2CC(O)COc1ccc2ccccc2c1 (centres undefined)	ELG1 repair inh inconclusive, TDP1 cell noCPT inconclusive
O=C(Nc1cc(Cl)ccc1Cl)c1cc(S(=O)(=O)N2CCc3ccccc3C2)ccc1F	none (no result: ELG1 repair inh, IL1B secr inh, Giardia kill)
COC(=O)[C@@]12C[C@@H](CC(=O)N3CCOCC3)C(=O)N(Cc3cccc4ccccc34)C1=CCC(C)(C)C2	TDP1 cell CPT 16µM, TDP1 cell noCPT inconclusive (no result: ELG1 repair inh, TDP1 block, Giardia kill)
CC(=O)Nc1ccc(S(=O)(=O)N(C)CC(=O)OCCOc2cccc(C)c2)cc1	none
